# In all, about 66,000 compounds went through this assay and about 960 (1.5%) showed an effect of 50% or more. Only a selection was taken, and strong results are over-represented in it overall.
# Test system: Trypanosoma brucei
# Assay: Trypanosoma brucei 72 hour study
# Assay type: functional, organism-based
# Design: scale not given: in the data most compounds retested in dose-response had high values
compound,measurement,setting,value
CNC(=O)C1CCCCN1C(=O)C1CCN(S(C)(=O)=O)CC1 (stereo unspecified),Percent Effect,"30.3 µM, […]",4.842%
Cc1nc(Nc2nncs2)cc(C2CNC2)n1.O=C(O)C(F)(F)F,Percent Effect,"30.3 µM, […]",-21.99%
CC(C)NC(=O)N1CCN(CCn2cccn2)c2ncccc2C1.O=C(O)C(F)(F)F,Percent Effect,"30.3 µM, […]",-82.31%
CN(C)CC(=O)N1CCCC2(CCN(c3ccccc3)C2=O)C1.O=C(O)C(F)(F)F (stereo unspecified),Percent Effect,"30.3 µM, […]",-9.805%
Cc1noc(C)c1CN1C[C@H](OCc2ccncc2)[C@H]2OCCC[C@H]21.O=C(O)C(F)(F)F.O=C(O)C(F)(F)F,Percent Effect,"30 µM, 30.03 µM",3.056%
CN(C)C(=O)[C@@H]1C[C@@H]2[C@@H](CCN2Cc2nccs2)O1.O=C(O)C(F)(F)F,Percent Effect,"30.3 µM, […]",-77.1%
Cn1ccc(CN2CCCC23CCN(Cc2ccccc2F)CC3)n1.O=C(O)C(F)(F)F.O=C(O)C(F)(F)F,Percent Effect,"30.3 µM, […]",-74.92%
O=C(NC1CC1)N1CCOCC2(CCN(Cc3cccs3)C2)C1.O=C(O)C(F)(F)F (stereo unspecified),Percent Effect,"30.3 µM, […]",-9.319%
Cl.c1nn(C2CCCCC2)cc1-c1cncn1CCCN1CCCCC1,Percent Effect,"30.3 µM, […]",-11.05%
Cc1cccc(C(=O)N2CCC3(CCN(c4cnn(C)c4)C3=O)C2)n1.O=C(O)C(F)(F)F (stereo unspecified),Percent Effect,"30 µM, 30.03 µM",-10.65%
c1cncc(-c2nc3c(c(NCC4(c5ccncc5)CC4)n2)CCC3)c1,Percent Effect,"30 µM, 30.03 µM",-5.668%
Cl.NC1CCc2nc(-c3cccnc3)nc(Nc3ccc(F)cc3)c2C1 (stereo unspecified),Percent Effect,"30.3 µM, […]",100.3%
CC(O)CNc1nc(-c2cccnc2)nc2c1CCC2 (stereo unspecified),Percent Effect,"30 µM, 30.03 µM",5.601%
CN(CC1CCCO1)c1nc(-c2cccnc2)nc2c1CCNCC2 (stereo unspecified),Percent Effect,"30 µM, 30.03 µM",0.7603%
CCc1noc(CNc2nc(-c3cccnc3)nc3c2CCNCC3)n1,Percent Effect,"30.3 µM, […]",2.358%
CN(C)c1cccc(C(=O)N2CCCC2c2ncc3c(n2)CCNC3)c1.Cl (stereo unspecified),Percent Effect,"30.3 µM, […]",-32.8%
CNS(=O)(=O)c1ccc(CNC(=O)N2CCOC(C)C2)cc1 (stereo unspecified),Percent Effect,"30.3 µM, […]",-5.397%
Cc1ccc2[nH]c(CNC(=O)C3CC4(CCNCC4)CN3C)nc2c1C (stereo unspecified),Percent Effect,"30 µM, 30.03 µM",-11.35%
CN(Cc1cncnc1)[C@@H]1CN(C(=O)c2ccco2)[C@@H]2CCCO[C@H]12.O=C(O)C(F)(F)F,Percent Effect,"30.3 µM, […]",-35.75%
CCC(=O)N1CCCC1c1csc(Nc2cnccn2)n1 (stereo unspecified),Percent Effect,"30.3 µM, […]",65.49%
c1cnc(N2CCCC(c3csc(Nc4cnccn4)n3)C2)nc1 (stereo unspecified),Percent Effect,"30.3 µM, […]",86.19%
Cc1nc(Nc2cnccn2)cc(C2CCN(c3ncccn3)C2)n1 (stereo unspecified),Percent Effect,"30.3 µM, […]",26.81%
CC(=O)N1CCCC1c1csc(Nc2cnccn2)n1 (stereo unspecified),Percent Effect,"30 µM, 30.03 µM",-20%
c1cnc(N2CCC(c3csc(Nc4cnccn4)n3)CC2)nc1,Percent Effect,"30.3 µM, […]",69.17%
COCC(=O)N1CCCC1c1csc(Nc2cnccn2)n1 (stereo unspecified),Percent Effect,"30.3 µM, […]",22.69%
NC(=O)CN1CCC(c2csc(Nc3cnccn3)n2)CC1,Percent Effect,"30.3 µM, […]",30.88%
c1cnc(Nc2cncc(C3CCCN(c4ncccn4)C3)n2)nc1 (stereo unspecified),Percent Effect,"30.3 µM, […]",-5.193%
OCCN1CCC(c2csc(Nc3cnccn3)n2)CC1,Percent Effect,"30.3 µM, […]",6.088%
Cc1c[nH]nc1C1CCCN1Cc1nccn1C.O=CO (stereo unspecified),Percent Effect,"30.3 µM, […]",-18.81%
CN1CCC(CN2CCC3(CCCN(Cc4ccoc4)C3)C2=O)CC1.O=C(O)C(F)(F)F.O=C(O)C(F)(F)F (stereo unspecified),Percent Effect,"30.3 µM, […]",-15.67%
Cn1cc(-c2ncc3c(c2C(=O)O)CCN(Cc2ccco2)C3)cn1.O=C(O)C(F)(F)F,Percent Effect,"30.3 µM, […]",-50.82%
CN(C)C1CCC2(CCN(Cc3cccnc3)CC2)c2ccccc21.O=C(O)C(F)(F)F.O=C(O)C(F)(F)F.O=C(O)C(F)(F)F (stereo unspecified),Percent Effect,"30.3 µM, […]",-21.62%
Clc1cccc(C2CCN(c3ncnc4c3CCNC4)C2)c1 (stereo unspecified),Percent Effect,"30.3 µM, […]",68.15%
c1ccc(C2CCN(c3ncnc4c3CCNC4)CC2)cc1,Percent Effect,"30.3 µM, […]",50.1%
c1ccc(C2CCCN(c3ncnc4c3CCNC4)CC2)cc1 (stereo unspecified),Percent Effect,"30.3 µM, […]",41.62%
c1cc(C2CCN(c3ncnc4c3CCNCC4)CC2)ccn1,Percent Effect,"30.3 µM, […]",2.643%
c1ccn2c(C3CCCN(c4ncnc5c4CCNC5)C3)nnc2c1 (stereo unspecified),Percent Effect,"30 µM, 30.03 µM",-44.47%
c1ccc2c(c1)CN(c1ncnc3c1CCNC3)CCO2,Percent Effect,"30.3 µM, […]",5.814%
CCCC(=O)NC1CCN(c2ccccc2S(=O)(=O)CC)CC1,Percent Effect,"30.3 µM, […]",-21.44%
CCNc1ncc2c(n1)CN(c1ccc(CC)cc1)C2=O,Percent Effect,"30.3 µM, […]",-19.29%
COc1cccc(Cc2nc3c([nH]2)CC(C)(C)CNC3=O)c1OC,Percent Effect,"30 µM, 30.03 µM",5.431%
O=C1NCCN1C1CCN(Cc2nc(-c3ccccc3)no2)CC1,Percent Effect,"30.3 µM, […]",2.472%
same,Percent Effect,"10 mM, 10 mM as filed; unlikely as a test dose",-47.27%
O=C(CO)N1C[C@H]2CN(Cc3cccc(F)c3)C(=O)[C@H]2C1,Percent Effect,"30 µM, 30.03 µM",-7.119%
O=C(NC1CC1)N1C[C@H]2CN(Cc3cccc(F)c3)C(=O)[C@H]2C1,Percent Effect,"30 µM, 30.03 µM",59.25%
O=C(c1ccco1)N1C[C@H]2CN(Cc3cccc(F)c3)C(=O)[C@H]2C1,Percent Effect,"30 µM, 30.03 µM",-14.72%
O=C(O)C(F)(F)F.O=C(O)C(F)(F)F.c1csc(CN2CCOCC3(CCN(C4CCOCC4)C3)C2)c1 (stereo unspecified),Percent Effect,"30 µM, 30.03 µM",45.09%
O=c1[nH]c2c(c(=O)n1C1CCCCC1)CCC2NCc1ccccc1 (stereo unspecified),Percent Effect,"30 µM, 30.03 µM",-25.27%
CCn1nc(C)c2ncnc(NCCCn3ccnc3)c21,Percent Effect,"30.3 µM, […]",-35.88%
COc1ccccc1Oc1ncccc1CNC(=O)C1COC(=O)N1 (stereo unspecified),Percent Effect,"30 µM, 30.03 µM",-37.43%
Cc1ccc(Oc2ncccc2CNC(=O)C2COC(=O)N2)c(F)c1F (stereo unspecified),Percent Effect,"30 µM, 30.03 µM",17.54%
Cc1cccc(C)c1Oc1ncccc1CNC(=O)C1COC(=O)N1 (stereo unspecified),Percent Effect,"30 µM, 30.03 µM",52.62%
O=C(O)C(F)(F)F.O=C(O)C(F)(F)F.O=C(O)C(F)(F)F.O=C(O)C(F)(F)F.c1ccc(CN2CCc3c(COCc4ccncc4)cncc3C2)nc1,Percent Effect,"30.3 µM, […]",-62.04%
CCN(CC)Cc1cc(=O)n2c(n1)CN(S(=O)(=O)C1CC1)CCC2.O=C(O)C(F)(F)F,Percent Effect,"30.3 µM, […]",-2.806%
COc1c(CNC2CCc3c(F)cccc32)c(C)nn1C.Cl (stereo unspecified),Percent Effect,10 µM,-43.32%
CC(C)[C@@H]1CN(CCOc2ccccc2)C[C@H]1NS(=O)(=O)N(C)C,Percent Effect,"30.3 µM, […]",99.19%
CC(C)[C@@H]1CN(Cc2ccccn2)C[C@H]1NS(=O)(=O)N(C)C,Percent Effect,"30 µM, 30.03 µM",-48.57%
CC(C)[C@@H]1CN(CCOc2ccc(Cl)cc2)C[C@H]1NS(C)(=O)=O,Percent Effect,"30.3 µM, […]",10.13%
Cc1ccc2c(c1)C(=O)NCC1(CCN(C(=O)c3ccccn3)CC1)O2,Percent Effect,"30.3 µM, […]",1.622%
CCN1C(=O)CC(c2ccccc2)C12CCN(CC1CCOCC1)CC2.O=C(O)C(F)(F)F (stereo unspecified),Percent Effect,"30.3 µM, […]",16.26%
CNc1ncc2c(n1)CN(CCc1ccccc1)C2=O,Percent Effect,"30 µM, 30.03 µM",0.2551%
COc1ccccc1OC1CCN(Cc2ccc(N(C)C)nc2)CC1,Percent Effect,"30 µM, 30.03 µM",16.29%
COc1ccccc1OC1CCN(Cc2cnc(N(C)C)nc2)CC1,Percent Effect,"30 µM, 30.03 µM",59.89%
COCc1ncc(CN2CCC(Oc3ccccc3OC)CC2)cn1,Percent Effect,"30 µM, 30.03 µM",-7.671%
C[C@@H]1C(=O)NC[C@H]2CN(Cc3ccc4c(c3)OCO4)C[C@H]21.O=C(O)C(F)(F)F,Percent Effect,"30.3 µM, […]",-39.22%
Cn1cccc1CN1CCC2(CC1)CN(c1ccccc1)C(=O)CO2.O=C(O)C(F)(F)F,Percent Effect,"30 µM, 30.03 µM",-21.68%
CCn1ccc(C(=O)N2CCOC(c3nc(-c4cccs4)no3)C2)n1 (stereo unspecified),Percent Effect,"30.3 µM, […]",21.37%
CCCn1cc(C(=O)N2CCOC(c3nc(-c4cccs4)no3)C2)cn1 (stereo unspecified),Percent Effect,"30.3 µM, […]",19.04%
CCCn1ccc(C(=O)N2CCOC(c3nc(-c4cccs4)no3)C2)n1 (stereo unspecified),Percent Effect,"30 µM, 30.03 µM",67.6%
Cc1csc(CN2CCC3(CC2)COC(COCC2CC2)C3)n1.O=C(O)C(F)(F)F (stereo unspecified),Percent Effect,"30.3 µM, […]",-1.163%
COc1nn(C)c2c1CCCN(C(=O)c1ccc3c(c1)OCO3)C2.O=C(O)C(F)(F)F,Percent Effect,"30 µM, 30.03 µM",-20.99%
CC(=O)N1CCN(c2cc(CCN)nc(C3CC3)n2)CC1.Cl,Percent Effect,"30.3 µM, […]",1.602%
COCCN1C[C@@H]2CN(Cc3ccc(F)cc3)C[C@@H]2C1=O.O=C(O)C(F)(F)F,Percent Effect,"30.3 µM, […]",-7.407%
O=C(O)C(F)(F)F.O=C1[C@H]2CN(Cc3ccco3)C[C@H]2CN1c1ccsc1,Percent Effect,"30 µM, 30.03 µM",73.83%
O=C(O)C(F)(F)F.O=C1[C@H]2CN(Cc3ccc(F)cc3)C[C@H]2CN1c1ccsc1,Percent Effect,"30 µM, 30.03 µM",14.65%
O=C(O)C(F)(F)F.O=C1[C@H]2CN(Cc3cccs3)C[C@H]2CN1c1ccsc1,Percent Effect,"30 µM, 30.03 µM",27.72%
CCOCCCn1c(NC(=O)c2ccc(C)nc2)nc2ccccc21,Percent Effect,"30 µM, 30.03 µM",8.402%
CCOCCCn1c(NC(=O)c2ccnc(C)n2)nc2ccccc21,Percent Effect,10 µM,-13.79%
CCOCCCn1c(NC(=O)c2cnc(C)s2)nc2ccccc21,Percent Effect,10 µM,-28.52%
CCOCCCn1c(NC(=O)c2cnc(C)cn2)nc2ccccc21,Percent Effect,10 µM,-41.49%
CCOCCCn1c(NC(=O)c2cc(C)on2)nc2ccccc21,Percent Effect,10 µM,-33.65%
CCCn1c(NC(=O)CNC(=O)OCC)nc2ccccc21,Percent Effect,"30 µM, 30.03 µM",-18.3%
CCN(CC)CCn1c(NC(=O)c2scnc2C)nc2ccccc21,Percent Effect,10 µM,84.6%
CCOCCCn1c(NC(=O)c2cnn(C)c2)nc2ccccc21,Percent Effect,"30 µM, 30.03 µM",64.95%
CCOCCCn1c(NC(=O)c2scnc2C)nc2ccccc21,Percent Effect,"30 µM, 30.03 µM",105.1%
Cc1noc(C)c1CN1CCOCC12CCN(c1ncccn1)CC2.O=C(O)C(F)(F)F,Percent Effect,"30.3 µM, […]",-79.15%
O=C(O)C(F)(F)F.O=C1CCC2(CCCN(CCc3ccccc3)C2)N1Cc1cccnc1 (stereo unspecified),Percent Effect,"30.3 µM, […]",-16.68%
CN(C)C(=O)[C@H]1C[C@@H]2CN(S(=O)(=O)Cc3ccccc3)C[C@H]1O2,Percent Effect,"30 µM, 30.03 µM",24.58%
COc1ccc(CN2CCO[C@H]3[C@H](OCc4ccncc4)CC[C@@H]32)cc1.O=C(O)C(F)(F)F.O=C(O)C(F)(F)F,Percent Effect,"30.3 µM, […]",-84.86%
Cc1nc(CN2CCCC2c2noc(C(C)C)n2)oc1C (stereo unspecified),Percent Effect,"30.3 µM, […]",12.42%
same,Percent Effect,"10 mM, 10 mM as filed; unlikely as a test dose",-15.34%
